For 22 compounds, outcome and AC50 results are on record in PubChem BioAssay (EPA / NIEHS).

Conditions in all cases: mRNA level, 48 h; actives raise or lower the signal
Read-out in experiment [1]: ATP-citrate lyase (ACLY), ACLY (gene 47)
Kind of experiment: LTEA_HepaRG_ACLY: Life Technologies and Expression Analysis (LTEA) Assay for ATP-citrate lyase (ACLY) using HepaRG (AID 2283466). Put shortly:
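HepaRG, 48 h exposure, 8-pt half-log dilutions (top 100 uM), 0.5% DMSO. Readout: ACLY mRNA, TaqMan qRT-PCR, housekeeping-normalized (ACTB/GAPDH/POLR2A). Bidirectional curve fit vs DMSO.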

Read-out in experiment [2]: Peroxisomal acyl-coenzyme A oxidase 1 (ACOX1) gene, ACOX1 (gene 51)
Kind of experiment: LTEA_HepaRG_ACOX1: Life Technologies and Expression Analysis (LTEA) Assay for Peroxisomal acyl-coenzyme A oxidase 1 (ACOX1) gene using HepaRG (AID 2283467). In a few lines: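 Measured by qRT-PCR against three housekeeping genes: ACOX1 transcript change in human HepaRG cells after 48 h dosing. Concentrations ran up to 100 uM in half-log steps. Curves were fitted bidirectionally relative to 0.5% DMSO.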

Read-out in experiment [3]: Alkaline Phosphatase, Placental (ALPP) gene, ALPP (gene 250)
Kind of experiment: LTEA_HepaRG_ALPP: Life Technologies and Expression Analysis (LTEA) Assay for Alkaline Phosphatase, Placental (ALPP) gene using HepaRG (AID 2283468). In a few lines:
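Using human liver HepaRG cells, chemicals are tested in duplicate over 48 h at half-log concentrations topping at 100 uM; phenobarbital 1 mM serves as induction control. ALPP mRNA change by qRT-PCR, bidirectional fit against vehicle.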

Read-out in experiment [4]: Bcl-2 (BAD) gene, BAD (gene 572)
Briefly: LTEA_HepaRG_BAD: Life Technologies and Expression Analysis (LTEA) Assay for Bcl-2 (BAD) gene using HepaRG (AID 2283469). Put shortly:
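BAD transcript change, measured by qRT-PCR against three housekeeping genes and fitted in both directions relative to 0.5% DMSO, after 48 h chemical treatment of human HepaRG liver cells at concentrations up to 100 uM.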

Read-out in experiment [5]: Bcl-2 (BAX) gene, BAX (gene 581)
Kind of experiment: LTEA_HepaRG_BAX: Life Technologies and Expression Analysis (LTEA) Assay for Bcl-2 (BAX) gene using HepaRG (AID 2283470). In a few lines:
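Differentiated human HepaRG cells, plated 48 h then switched to serum-free induction medium, were exposed 48 h to 8 half-log concentrations up to 100 uM in 0.5% DMSO; BAX mRNA measured by qRT-PCR, normalized to ACTB, GAPDH, POLR2A.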

Read-out in experiment [6]: adenosine kinase (ADK) gene, ADK (gene 132)
Briefly: LTEA_HepaRG_ADK: Life Technologies and Expression Analysis (LTEA) Assay for adenosine kinase (ADK) gene using HepaRG (AID 2283471). Put shortly: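 Following 48 h exposure of HepaRG cells in 0.5% DMSO (top concentration 100 uM, duplicate wells), ADK mRNA induction or suppression was measured by qRT-PCR, normalised to ACTB/GAPDH/POLR2A, and fitted bidirectionally relative to vehicle.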

Read-out in experiment [7]: Alpha-fetoprotein (AFP) gene, AFP (gene 174)
Briefly: LTEA_HepaRG_AFP: Life Technologies and Expression Analysis (LTEA) Assay for Alpha-fetoprotein (AFP) gene using HepaRG (AID 2283472). In a few lines:
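Human HepaRG cells plated 48 h, then switched to serum-free induction medium and exposed in duplicate for 48 h to 8-point half-log series from 100 uM in 0.5% DMSO. AFP mRNA by qRT-PCR, normalized to ACTB, GAPDH, POLR2A; bidirectional fit versus DMSO.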

Read-out in another experiment: BCL2L11 (gene 10018)
Kind of experiment: LTEA_HepaRG_BCL2L11: Life Technologies and Expression Analysis (LTEA) Assay for Bcl-2 (BCL2L11) gene using HepaRG (AID 2283473). In a few lines: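 Human hepatic HepaRG cultures are treated 48 h with test chemicals (maximum 100 uM, 0.5% DMSO vehicle). Expression of BCL2L11 is measured by qRT-PCR against ACTB, GAPDH and POLR2A, with activity in either direction scored relative to vehicle.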

Read-out in experiment [8]: Apolipoprotein A-V (APOA5) gene, APOA5 (gene 116519)
Briefly: LTEA_HepaRG_APOA5: Life Technologies and Expression Analysis (LTEA) Assay for Apolipoprotein A-V (APOA5) gene using HepaRG (AID 2283474). In a few lines:
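Concentration-response of APOA5 expression in HepaRG: eight half-log doses to 100 uM, 48 h, qRT-PCR normalized to ACTB/GAPDH/POLR2A, bidirectional fitting with 0.5% DMSO as baseline.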

Read-out in experiment [9]: Apoptosis regulator Bcl-2 (Homo sapiens) (UniProt P10415)
Briefly: LTEA_HepaRG_BCL2: Life Technologies and Expression Analysis (LTEA) Assay for Bcl-2 gene using HepaRG (AID 2283475). In a few lines: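 Differentiated HepaRG cells in serum-free induction medium were exposed for 48 h to eight half-log concentrations up to 100 uM in 0.5% DMSO, in duplicate. BCL2 mRNA was quantified by TaqMan qRT-PCR normalised to ACTB, GAPDH and POLR2A, with bidirectional fitting versus DMSO.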

Active and inactive are the calls of the source. The calls were made as follows: active = hit-call score of the fitted dose curve at least 0.9, where 1 is the maximum; inactive = score below 0.9.

Apoptosis regulator Bcl-2 (Homo sapiens), sequence (P10415 whole entry, looked up): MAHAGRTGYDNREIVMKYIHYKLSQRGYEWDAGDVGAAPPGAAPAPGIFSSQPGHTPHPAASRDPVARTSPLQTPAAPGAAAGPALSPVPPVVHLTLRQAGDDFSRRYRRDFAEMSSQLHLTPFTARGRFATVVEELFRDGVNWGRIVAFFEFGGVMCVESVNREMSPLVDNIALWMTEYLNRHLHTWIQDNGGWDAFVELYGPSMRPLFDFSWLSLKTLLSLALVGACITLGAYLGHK

For `CC(CO)OC(C)CO` (configuration not stated) (tested in a mixture with another compound), the compound was called inactive in experiment [1], in [2], in experiment [3], in experiment [4], in experiment [5] and in [6]. Moreover, the outcome (in experiment [7]; with BCL2L11 (gene 10018); in experiment [8]; in experiment [9]) was inactive.
For the compound `NC(=O)Cn1c(=O)cc(CCN2CCN(c3nccc4sccc34)CC2)c2ccc(F)cc21`, the compound was called inactive (in experiment [1]; in [2]; in [4]; in experiment [6]; with BCL2L11 (gene 10018); in [8]). Moreover, the AC50 in experiment [3] was 50 µM (active); in experiment [5], 29 µM (active); in experiment [7], 50 µM (active); in [9], 50 µM (active).
Take `C=CCOC(=O)c1ccccc1C(=O)OCC=C`: the outcome in [1], in experiment [3], in [4], in experiment [5], in [6] and in experiment [7] was inactive. Moreover, the compound was called inactive (with BCL2L11 (gene 10018); in experiment [8]; in experiment [9]).
`CCCCCCCCCCO`: the outcome in experiment [1], in experiment [2], in [3], in experiment [4], in experiment [5] and in experiment [6] was inactive. Also, the result (in experiment [7]; in the experiment with BCL2L11 (gene 10018); in [8]; in [9]) was inactive.
As for `CC(=O)Oc1ccccc1C(=O)O`, the outcome in experiment [1], in experiment [2], in experiment [3], in experiment [4], in experiment [5] and in experiment [6] was inactive. The compound was classed as inactive (in experiment [7]; with BCL2L11 (gene 10018); in experiment [8]; in experiment [9]).
Take `C=CCc1ccc(O)c(OC)c1`: the call in [1], in experiment [3], in [4], in [5], in [6] and in experiment [7] was inactive. The result (with BCL2L11 (gene 10018); in experiment [8]; in [9]) was inactive.
As for `Cc1ccc(Cl)cc1`, the call in [1], in experiment [2], in [3], in [4], in experiment [5] and in experiment [6] was inactive. For the same compound, the call (in [7]; in the experiment with BCL2L11 (gene 10018); in experiment [8]; in [9]) was inactive.
Turning to `CCOC(=O)CCC(=O)OCC`, the result in experiment [1], in [2], in experiment [3], in experiment [4], in experiment [5] and in experiment [7] was inactive. For the same compound, the compound was classed as inactive (in the experiment with BCL2L11 (gene 10018); in [8]; in experiment [9]). Also, in [6], the concentration at half-maximal activity (AC50) is 79.3 µM (active).
Consider `c1cc(-c2ccncc2)ccn1`, for which the compound was called inactive in experiment [1], in [2], in [3], in experiment [4], in experiment [5] and in [6]. For the same compound, the outcome (in [7]; with BCL2L11 (gene 10018); in experiment [8]; in experiment [9]) was inactive.
On to `COCCOCCOC`, for which the call (in experiment [1]; in experiment [3]; in experiment [5]; with BCL2L11 (gene 10018); in experiment [8]) was inactive. Besides, the AC50 was 9.92 µM (active) in experiment [2]; 1.39 µM (active) in experiment [4]; 2.17 µM (active) in [6]; 0.517 µM (active) in [7]; 0.723 µM (active) in [9].
For the compound `Nc1nc(N)c2nc(CNc3ccc(C(=O)N[C@@H](CCC(=O)O)C(=O)O)cc3)cnc2n1`, the call in experiment [1], in experiment [2], in experiment [3], in experiment [4], in experiment [5] and in [6] was inactive. The outcome (with BCL2L11 (gene 10018); in experiment [8]; in experiment [9]) was inactive. Besides, the AC50 in experiment [7] is 0.11 µM (active).
In the case of `NS(=O)(=O)c1cc2c(cc1Cl)NCNS2(=O)=O`, the compound was classed as inactive in experiment [1], in [3], in experiment [4], in experiment [5], in experiment [6] and in [7]. Further, the result (in the experiment with BCL2L11 (gene 10018); in experiment [8]; in experiment [9]) was inactive.
Regarding `COc1cc(C=O)ccc1O`, the result in experiment [1], in [2], in experiment [3], in [4], in experiment [5] and in experiment [6] was inactive. Also, the compound was classed as inactive (in [7]; with BCL2L11 (gene 10018); in experiment [8]; in [9]).
With `Cc1c(C(=O)O)c(O)cc2c1C(=O)c1c(O)c([C@@H]3O[C@H](CO)[C@@H](O)[C@H](O)[C@H]3O)c(O)c(O)c1C2=O`, the compound was classed as inactive in experiment [1], in [3], in [4], in experiment [5], in experiment [6] and in [7]. Also, the call (in the experiment with BCL2L11 (gene 10018); in experiment [8]; in experiment [9]) was inactive.
On to `Cc1ccccc1Cl`, for which the result in experiment [1], in experiment [3], in experiment [4], in experiment [5], in [6] and in [7] was inactive. Further, the compound was classed as inactive (in the experiment with BCL2L11 (gene 10018); in experiment [8]; in experiment [9]).
On to `CCCCCCCCCCCC(=O)OC`, for which the call in [1], in [3], in experiment [4], in experiment [5], in experiment [6] and in [7] was inactive. Further, the call (with BCL2L11 (gene 10018); in experiment [8]; in experiment [9]) was inactive.
For `Clc1cc(Cl)c(Cl)cc1Cl`, the compound was classed as inactive in experiment [1], in experiment [3], in experiment [4], in experiment [5], in [6] and in experiment [7]. In addition, the result (in the experiment with BCL2L11 (gene 10018); in [8]; in experiment [9]) was inactive.
As to `CCOc1ccc2c(c1)C(C)=CC(C)(C)N2`, the outcome in [1], in [3], in experiment [4], in experiment [5], in experiment [6] and in experiment [8] was inactive. The result in [9] was inactive. Further, the figures for the AC50 (in [7]; with BCL2L11 (gene 10018)) were 50 µM (active) and 9.92 µM (active), respectively.
Take `O=C(O)CCCCC(=O)O`: the result in experiment [1], in experiment [3], in experiment [4], in experiment [5], in [6] and in experiment [7] was inactive. The compound was classed as inactive (in the experiment with BCL2L11 (gene 10018); in experiment [8]; in experiment [9]).
On to `CCCCCCOCCO`, for which the compound was called inactive in [1], in experiment [3], in experiment [4], in experiment [5], in experiment [6] and in experiment [7]. Moreover, the compound was called inactive (with BCL2L11 (gene 10018); in experiment [8]; in experiment [9]).
As to `Cc1cc(=O)[nH]c(=S)[nH]1`, the result in experiment [1], in experiment [3], in [4], in experiment [5], in [6] and in experiment [7] was inactive. The compound was classed as inactive (in the experiment with BCL2L11 (gene 10018); in [8]; in experiment [9]).
With `O=[N+]([O-])C(CO)(CO)CO`, the call (in experiment [3]; in [4]; in experiment [5]; in experiment [6]; in experiment [7]; in the experiment with BCL2L11 (gene 10018)) was inactive. Further, the compound was called inactive in [8] and in experiment [9].

A word on the AC50: it is the concentration at which the activity in the assay is half-maximal.
